From PubChem BioAssay AID1159580 (chemical genetic matrix, 2015)
Screen size: about 5,500 compounds; about 2,000 (36%) were called active. Roughly 18% stayed inconclusive and do not appear here. No stated cut-off is given here; in the data, active means normalized growth mostly below about 0.91 (no sharp cut-off); inconclusive means no clear call, values can overlap the other calls; inactive means mostly above about 0.92. The list shows a part of the results.

Experiment: chemical genetic growth profiling, strain panel (AID 1159580);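 further: tested at 20 µM; growth read once vehicle control cultures reached saturation at 30 °C; 1 = growth at the plate median or of vehicle wells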
Conditions: growth OD
[1] = S. cerevisiae deletion strains, locus YAL013W, strain DEP1, stronger effect = lower value
[2] = S. cerevisiae deletion strains, locus YCL061C, strain MRC1, stronger effect = lower value
[3] = S. cerevisiae deletion strains, locus YDR150W, strain NUM1, stronger effect = lower value
[4] = S. cerevisiae deletion strains, locus YGR229C, strain SMI1, stronger effect = lower value
[5] = S. cerevisiae deletion strains, locus YHR030C, strain SLT2, stronger effect = lower value
[6] = S. cerevisiae deletion strains, locus YJL187C, strain SWE1, stronger effect = lower value
[7] = S. cerevisiae deletion strains, locus YJR075W, strain HOC1, stronger effect = lower value
[8] = S. cerevisiae deletion strains, locus YMR307W, strain GAS1, stronger effect = lower value
[9] = S. cerevisiae deletion strains, locus YNL128W, strain TEP1, stronger effect = lower value
[10] = S. cerevisiae deletion strains, locus YNL322C, strain KRE1, stronger effect = lower value
[11] = S. cerevisiae deletion strains, locus YPL055C, strain LGE1, stronger effect = lower value
[12] = S. cerevisiae deletion strains, locus YPL241C, strain CIN2, stronger effect = lower value
[13] = S. cerevisiae deletion strains, locus YBR229C, strain ROT2, stronger effect = lower value
[14] = S. cerevisiae deletion strains, locus YDL101C, strain DUN1, stronger effect = lower value
[15] = S. cerevisiae deletion strains, locus YDL134C, strain PPH21, stronger effect = lower value
[16] = S. cerevisiae deletion strains, locus YEL061C, strain CIN8, stronger effect = lower value
[17] = S. cerevisiae deletion strains, locus YGR078C, strain PAC10, stronger effect = lower value
[18] = S. cerevisiae deletion strains, locus YHR087W, strain rtc3, stronger effect = lower value
[19] = S. cerevisiae deletion strains, locus YJR043C, strain POL32, stronger effect = lower value
[20] = S. cerevisiae deletion strains, locus YLR039C, strain RIC1, stronger effect = lower value
[21] = S. cerevisiae deletion strains, locus YLR058C, strain SHM2 (second series), stronger effect = lower value
[22] = S. cerevisiae deletion strains, locus YLR085C, strain ARP6, stronger effect = lower value
[23] = S. cerevisiae deletion strains, locus YLR262C, strain YPT6, stronger effect = lower value
[24] = S. cerevisiae deletion strains, locus YML094W, strain GIM5, stronger effect = lower value
[25] = S. cerevisiae deletion strains, locus YMR219W, strain ESC1, stronger effect = lower value
[26] = S. cerevisiae deletion strains, locus YMR263W, strain SAP30, stronger effect = lower value
[27] = S. cerevisiae deletion strains, locus YNL153C, strain GIM3, stronger effect = lower value
[28] = S. cerevisiae deletion strains, locus YNL298W, strain CLA4 (second series), stronger effect = lower value
[29] = S. cerevisiae deletion strains, locus YNR030W, strain Alg12, stronger effect = lower value
[30] = S. cerevisiae deletion strains, locus YPR135W, strain CTF4, stronger effect = lower value

Measured: normalized growth

Cc1ccc(C(=O)Nc2ccc(S(=O)(=O)O)c3cc(S(=O)(=O)O)cc(S(=O)(=O)O)c23)cc1NC(=O)c1cccc(NC(=O)Nc2cccc(C(=O)Nc3cc(C(=O)Nc4ccc(S(=O)(=O)O)c5cc(S(=O)(=O)O)cc(S(=O)(=O)O)c45)ccc3C)c2)c1
inactive: [1] 1.03 | S. cerevisiae deletion strains, locus YAL021C, strain ccr4, stronger effect = lower value 1.03 | S. cerevisiae deletion strains, locus YAL026C, strain drs2, stronger effect = lower value 1 | S. cerevisiae deletion strains, locus YAL030W, strain snc1, stronger effect = lower value 1.01 | S. cerevisiae deletion strains, locus YAL040C, strain CLN3, stronger effect = lower value 0.968 | S. cerevisiae deletion strains, locus YBL061C, strain skt5, stronger effect = lower value 1.01 | S. cerevisiae deletion strains, locus YBR009C, strain hhf1, stronger effect = lower value 0.98 | S. cerevisiae deletion strains, locus YBR023C, strain chs3, stronger effect = lower value 1.04 | S. cerevisiae deletion strains, locus YBR171W, strain sec66, stronger effect = lower value 1.03 | S. cerevisiae deletion strains, locus YBR231C, strain swc5, stronger effect = lower value 1.02 | S. cerevisiae deletion strains, locus YBR279W, strain paf1, stronger effect = lower value 1.02 | S. cerevisiae deletion strains, locus YCL011C, strain gbp2, stronger effect = lower value 1.02 | S. cerevisiae deletion strains, locus YCL016C, strain dcc1, stronger effect = lower value 1.03 | S. cerevisiae deletion strains, locus YCL061C, strain MRC1 (second series), stronger effect = lower value 1 | [2] 1.03 | S. cerevisiae deletion strains, locus YCL069W, strain vba3, stronger effect = lower value 1.01 | S. cerevisiae deletion strains, locus YCR088W, strain abp1, stronger effect = lower value 1.01 | S. cerevisiae deletion strains, locus YDL005C, strain med2, stronger effect = lower value 1.02 | S. cerevisiae deletion strains, locus YDL040C, strain nat1, stronger effect = lower value 1.01 | S. cerevisiae deletion strains, locus YDR001C, strain nth1, stronger effect = lower value 1.01 | S. cerevisiae deletion strains, locus YDR069C, strain doa4, stronger effect = lower value 1.02 | S. cerevisiae deletion strains, locus YDR137W, strain rgp1, stronger effect = lower value 1.05 | [3] 0.998 | S. cerevisiae deletion strains, locus YDR159W, strain sac3, stronger effect = lower value 1 | S. cerevisiae deletion strains, locus YDR195W, strain ref2 1.02 | S. cerevisiae deletion strains, locus YDR297W, strain sur2, stronger effect = lower value 1.01 | S. cerevisiae deletion strains, locus YDR334W, strain swr1, stronger effect = lower value 1.03 | S. cerevisiae deletion strains, locus YDR335W, strain msn5, stronger effect = lower value 1.02 | S. cerevisiae deletion strains, locus YDR363W, strain ESC2, stronger effect = lower value 1.01 | S. cerevisiae deletion strains, locus YDR392W, strain spt3, stronger effect = lower value 0.975 | S. cerevisiae deletion strains, locus YEL003W, strain gim4, stronger effect = lower value 1.01 | S. cerevisiae deletion strains, locus YEL037C, strain rad23, stronger effect = lower value 1.01 | S. cerevisiae deletion strains, locus YEL061C, strain CIN8 (second series), stronger effect = lower value 1.01 | S. cerevisiae deletion strains, locus YER002W, strain NOP16, stronger effect = lower value 1.03 | S. cerevisiae deletion strains, locus YER015W, strain faa2, stronger effect = lower value 0.999 | S. cerevisiae deletion strains, locus YER016W, strain bim1, stronger effect = lower value 1.01 | S. cerevisiae deletion strains, locus YER111C, strain swi4, stronger effect = lower value 1.03 | S. cerevisiae deletion strains, locus YER155C, strain BEM2 (second series), stronger effect = lower value 1.03 | S. cerevisiae deletion strains, locus YFR010W, strain ubp6, stronger effect = lower value 1.01 | S. cerevisiae deletion strains, locus YGL167C, strain pmr1, stronger effect = lower value 1.01 | S. cerevisiae deletion strains, locus YGL173C, strain kem1, stronger effect = lower value 1.02 | S. cerevisiae deletion strains, locus YGL227W, strain vid30, stronger effect = lower value 1.03 | S. cerevisiae deletion strains, locus YGL240W, strain doc1, stronger effect = lower value 1.04 | S. cerevisiae deletion strains, locus YGL253W, strain hxk2, stronger effect = lower value 1.03 | [4] 1.04 | S. cerevisiae deletion strains, locus YHR013C, strain ard1, stronger effect = lower value 1.05 | S. cerevisiae deletion strains, locus YHR027C, strain rpn1, stronger effect = lower value 1.03 | [5] 1.11 | S. cerevisiae deletion strains, locus YHR079C, strain IRE1, stronger effect = lower value 1.1 | S. cerevisiae deletion strains, locus YHR142W, strain chs7, stronger effect = lower value 1.04 | S. cerevisiae deletion strains, locus YJL092W, strain hpr5, stronger effect = lower value 1.02 | S. cerevisiae deletion strains, locus YJL095W, strain BCK1 (second series), stronger effect = lower value 1.01 | S. cerevisiae deletion strains, locus YJL095W, strain BCK1, stronger effect = lower value 1.09 | S. cerevisiae deletion strains, locus YJL115W, strain asf1, stronger effect = lower value 1.03 | S. cerevisiae deletion strains, locus YJL129C, strain trk1, stronger effect = lower value 1.07 | S. cerevisiae deletion strains, locus YJL154C, strain vps35, stronger effect = lower value 1.03 | S. cerevisiae deletion strains, locus YJL164C, strain tpk1, stronger effect = lower value 1 | S. cerevisiae deletion strains, locus YJL166W, strain qcr8, stronger effect = lower value 1.03 | [6] 1.02 | S. cerevisiae deletion strains, locus YJR066W, strain TOR1, stronger effect = lower value 0.998 | [7] 1.01 | S. cerevisiae deletion strains, locus YKL160W, strain elf1, stronger effect = lower value 1.05 | S. cerevisiae deletion strains, locus YKR026C, strain gcn3, stronger effect = lower value 1.02 | S. cerevisiae deletion strains, locus YKR091W, strain srl3, stronger effect = lower value 1.01 | S. cerevisiae deletion strains, locus YLL001W, strain dnm1, stronger effect = lower value 1.07 | S. cerevisiae deletion strains, locus YLL026W, stronger effect = lower value 1.01 | S. cerevisiae deletion strains, locus YLL041C, strain sdh2, stronger effect = lower value 1.02 | S. cerevisiae deletion strains, locus YLR027C, strain aat2, stronger effect = lower value 1.02 | S. cerevisiae deletion strains, locus YLR113W, strain HOG1, stronger effect = lower value 1.12 | S. cerevisiae deletion strains, locus YLR221C, strain rsa3, stronger effect = lower value 1.03 | S. cerevisiae deletion strains, locus YLR258W, strain gsy2, stronger effect = lower value 1 | S. cerevisiae deletion strains, locus YLR262C, strain YPT6 (second series), stronger effect = lower value 1.04 | S. cerevisiae deletion strains, locus YLR320W, strain mms22, stronger effect = lower value 1.07 | S. cerevisiae deletion strains, locus YLR342W, strain FKS1, stronger effect = lower value 1.02 | S. cerevisiae deletion strains, locus YLR357W, strain rsc2, stronger effect = lower value 1.03 | S. cerevisiae deletion strains, locus YLR370C, strain arc18, stronger effect = lower value 1.03 | S. cerevisiae deletion strains, locus YLR384C, strain iki3, stronger effect = lower value 1.01 | S. cerevisiae deletion strains, locus YML120C, strain ndi1, stronger effect = lower value 1.04 | S. cerevisiae deletion strains, locus YMR058W, strain fet3, stronger effect = lower value 1.03 | S. cerevisiae deletion strains, locus YMR125W, strain sto1, stronger effect = lower value 1.06 | S. cerevisiae deletion strains, locus YMR129W, stronger effect = lower value 1.01 | S. cerevisiae deletion strains, locus YMR205C, strain PFK2, stronger effect = lower value 1.06 | S. cerevisiae deletion strains, locus YMR231W, strain pep5, stronger effect = lower value 1.01 | [8] 0.993 | S. cerevisiae deletion strains, locus YNL071W, strain lat1, stronger effect = lower value 1.02 | [9] 1.01 | S. cerevisiae deletion strains, locus YNL175C, strain NOP13, stronger effect = lower value 1.02 | S. cerevisiae deletion strains, locus YNL183C, strain NPR1, stronger effect = lower value 1 | S. cerevisiae deletion strains, locus YNL197C, strain WHI3, stronger effect = lower value 1 | S. cerevisiae deletion strains, locus YNL209W, strain ssb2, stronger effect = lower value 1.02 | S. cerevisiae deletion strains, locus YNL224C, strain SQS1, stronger effect = lower value 1.02 | S. cerevisiae deletion strains, locus YNL248C, strain rpa49, stronger effect = lower value 1.06 | S. cerevisiae deletion strains, locus YNL322C, strain KRE1 (second series), stronger effect = lower value 1.03 | [10] 1.04 | S. cerevisiae deletion strains, locus YNR049C, strain mso1, stronger effect = lower value 1.01 | S. cerevisiae deletion strains, locus YOR001W, strain rrp6, stronger effect = lower value 0.967 | S. cerevisiae deletion strains, locus YOR070C, strain gyp1, stronger effect = lower value 1.02 | S. cerevisiae deletion strains, locus YOR080W, strain dia2, stronger effect = lower value 1.01 | S. cerevisiae deletion strains, locus YOR083W, strain WHI5 (second series), stronger effect = lower value 0.997 | S. cerevisiae deletion strains, locus YOR083W, strain WHI5, stronger effect = lower value 1.04 | S. cerevisiae deletion strains, locus YOR106W, strain vam3, stronger effect = lower value 1.05 | S. cerevisiae deletion strains, locus YOR231W, strain MKK1, stronger effect = lower value 1.11 | S. cerevisiae deletion strains, locus YOR265W, strain rbl2, stronger effect = lower value 1.01 | S. cerevisiae deletion strains, locus YOR270C, strain vph1, stronger effect = lower value 1.11 | S. cerevisiae deletion strains, locus YOR290C, strain snf2, stronger effect = lower value 1.06 | S. cerevisiae deletion strains, locus YPL051W, strain arl3, stronger effect = lower value 1.05 | [11] 1.02 | S. cerevisiae deletion strains, locus YPL078C, strain atp4, stronger effect = lower value 1.06 | S. cerevisiae deletion strains, locus YPL106C, strain sse1, stronger effect = lower value 1.01 | S. cerevisiae deletion strains, locus YPL240C, strain hsp82, stronger effect = lower value 1.01 | [12] 1 | S. cerevisiae deletion strains, locus YPL256C, strain CLN2, stronger effect = lower value 1.14

CSc1nc(N)n(-c2ccccc2)n1
inactive: [1] 1 | [13] 1.02 | [2] 1.02 | [14] 1 | [15] 1.01 | [3] 0.916 | [16] 1.06 | [17] 1 | [4] 0.99 | [5] 1.05 | [18] 1 | [19] 0.989 | [7] 1 | S. cerevisiae deletion strains, locus YKL190W, strain CNB1, stronger effect = lower value 1.01 | [20] 1.03 | [21] 1.02 | [22] 0.995 | [23] 1.09 | [24] 0.988 | [25] 1 | [26] 1 | [27] 1 | [28] 1 | [10] 1 | [29] 1.02 | [11] 0.994 | [12] 1.01 | [30] 1.07 | S. cerevisiae strains, strain wild type, stronger effect = lower value 1.01

CSc1c(-c2ccccc2)c(N)nn1S(=O)(=O)c1ccccc1
inactive: [1] 0.99 | [13] 0.982 | [2] 0.993 | [14] 0.978 | [15] 0.998 | [3] 0.979 | [16] 0.967 | [17] 0.98 | [5] 0.913 | [18] 0.973 | [19] 1.01 | [7] 0.971 | [20] 0.836 | [21] 0.996 | [22] 0.849 | [23] 0.901 | [24] 0.944 | [25] 1 | [26] 0.983 | [8] 0.815 | [9] 0.97 | [27] 1 | [28] 0.907 | [10] 0.987 | [29] 0.951 | [11] 0.994 | [12] 0.943 | [30] 0.945
active: [6] 0.0597
